Mtb hypoxia rep: PubChem AID 1159583 | M. tuberculosis hypoxia-regulated fluorescent reporter, fluorescence | fluorescence inhibition, % (test concentration not listed) | actives 0.1% (n = 300,000); in the data active = fluorescence inhibition mostly above about 23%, no sharp cut-off; inactive = mostly below about 17%
Rv3671c protease: Rv3671c serine protease inhibitors, primary screen, biochemical, fluorescence polarization, M. tuberculosis H37Rv. P9WHR9. inhibition, % at 5.96 µM. actives 0.048% (n = 320,000). AID 2606, 2010; in the data active = inhibition above about 38%;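 note: extracellular domain of Rv3671c used as enzyme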
UGM FP inh: M. tuberculosis UGM enzyme inhibitors, primary screen, biochemical, fluorescence polarization, single point | purified UGM, fluorescence polarization probe displacement | actives 0.06% (n = 320,000) | UDP-galactopyranose mutase (Mycobacterium tuberculosis (strain ATCC 25618 / H37Rv)), … | AID 504406, 2011 | inhibition, % at 10 µM; in the data active = inhibition above about 10%, passing the limit was not always enough
Target sequence (P9WIQ1 whole entry, looked up): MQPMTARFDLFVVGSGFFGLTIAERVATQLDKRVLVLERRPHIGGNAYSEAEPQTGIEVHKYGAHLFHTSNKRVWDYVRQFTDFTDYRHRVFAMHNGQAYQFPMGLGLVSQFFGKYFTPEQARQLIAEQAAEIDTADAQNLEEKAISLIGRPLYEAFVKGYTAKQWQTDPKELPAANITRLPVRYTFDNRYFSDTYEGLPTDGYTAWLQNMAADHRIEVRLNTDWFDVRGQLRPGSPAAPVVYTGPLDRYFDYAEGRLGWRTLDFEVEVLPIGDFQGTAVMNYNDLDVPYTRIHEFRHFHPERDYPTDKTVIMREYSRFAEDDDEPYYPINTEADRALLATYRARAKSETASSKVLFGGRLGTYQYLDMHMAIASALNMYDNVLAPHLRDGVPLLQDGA
GDH-TPI counter-1: GDH-TPI coupling enzyme inhibitors, primary screen, artefact control for M. tuberculosis FBA inhibitor project, biochemical, absorbance, full deck | GDH-TPI coupled enzyme counterscreen, NADH absorbance | inhibition, % at 4.8 µM | actives 1.2% (n = 360,000); in the data active = inhibition above about 30%
FadD28 binding: inhibitors of FadD28 bisubstrate probe binding, primary screen, biochemical, fluorescence polarization, single point; actives 0.22% (n = 360,000); Mycobacterium tuberculosis FadD28 fatty-acid-AMP ligase; inhibition, % at 12.5 µM; in the data active = inhibition above about 8.5%, passing the limit was not always enough
FBA Mtb inh: Mtb FBA enzyme inhibitors, primary screen, biochemical, fluorescence, strain H37Rv. purified M. tuberculosis FBA, fluorescence read-out. inhibition, % at 1 µM. actives 2.3% (n = 360,000). AID 588726, 2011
Target sequence (P9WQA3 whole entry, looked up): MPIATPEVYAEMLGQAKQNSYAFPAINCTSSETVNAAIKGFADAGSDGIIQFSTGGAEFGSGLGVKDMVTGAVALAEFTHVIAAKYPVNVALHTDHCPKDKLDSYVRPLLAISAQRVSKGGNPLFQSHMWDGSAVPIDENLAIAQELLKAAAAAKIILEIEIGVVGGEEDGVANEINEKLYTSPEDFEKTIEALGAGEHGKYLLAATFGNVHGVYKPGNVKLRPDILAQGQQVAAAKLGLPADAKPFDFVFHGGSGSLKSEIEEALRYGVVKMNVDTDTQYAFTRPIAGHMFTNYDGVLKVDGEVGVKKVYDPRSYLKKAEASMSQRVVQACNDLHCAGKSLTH
Mtb FBA inh conf: M. tuberculosis aldolase blockers, biochemical, fluorescence, strain H37Rv, confirmation; shares compounds with FBA Mtb inh; purified M. tuberculosis FBA, fluorescence read-out; inhibition, % at 1 µM; actives 78% (n = 5,600)
GDH-TPI counter-2: GDH-TPI coupling enzyme inhibitors, artefact control for M. tuberculosis FBA inhibitor project, biochemical, fluorescence, high throughput; shares compounds with FBA Mtb inh; GDH-TPI coupled enzyme counterscreen; inhibition, % at 1 µM; actives 81% (n = 5,600); AID 652141, 2013; in the data active = inhibition above about 10%
Each line names hits and unclear results; the compound was inactive in the other large screens (follow-up assays come after a bar, where shown). Only some compounds are listed: those with a hit (about 3.5% of all), similar ones and a draw of the others. Cut-off read from the data, not from the text of the source, unless noted: active = inhibition above about 27%; inactive = the rest.

CCOC(=O)C1CCCN(C(=O)c2cc3cc4ccc(OC)cc4nc3o2)C1 (centres undefined)	FBA Mtb inh 92.1 | Mtb FBA inh conf 55.1 | GDH-TPI counter-2 32.1
COc1ccc2nc3oc(C(=O)N4CCCCC4)cc3cc2c1	FBA Mtb inh 56.6 (no result: Mtb hypoxia rep) | Mtb FBA inh conf 83.9 | GDH-TPI counter-2 63.3
Cc1cccn2c(=O)c3cc(C(=O)N4COCC4(C)C)sc3nc12	FBA Mtb inh 44.1 | Mtb FBA inh conf 191.5 | GDH-TPI counter-2 148.8
CC1CCC2(CC1)NC(=O)N(CC(=O)Nc1ccccc1-c1ccccc1)C2=O (centres undefined)	FBA Mtb inh 55 | Mtb FBA inh conf inactive | GDH-TPI counter-2 inactive
COc1ccc(N/C=C(\C#N)c2ccc(OCCCF)cc2)cc1	none
Cc1ccnc(NS(=O)(=O)c2ccc(NC(=O)c3ccc([N+](=O)[O-])s3)cc2)n1	none (not shown: Mtb hypoxia rep)
Cc1cccn2c(=O)c3cc(C(=O)NCCc4ccccc4)sc3nc12	FBA Mtb inh 35.0 | Mtb FBA inh conf inactive | GDH-TPI counter-2 inactive
Cc1ccsc1C=NNC(=O)c1ccco1	none (no result: Rv3671c protease, UGM FP inh, GDH-TPI counter-1, FadD28 binding, FBA Mtb inh)
CCOc1ccc(C(C#N)N2CCOCC2)cc1OC (centres undefined)	none
ON=Cc1cn(-c2ccccc2)nc1-c1cccnc1	none (no result: Rv3671c protease, UGM FP inh, GDH-TPI counter-1, FadD28 binding, FBA Mtb inh)
O=C(Cc1cccs1)NN=C/C=C/c1ccccc1[N+](=O)[O-]	none (no result: Rv3671c protease, UGM FP inh, GDH-TPI counter-1, FadD28 binding, FBA Mtb inh)
COCCCNC(=O)c1cc2c(=O)n3cccc(C)c3nc2s1	FBA Mtb inh 65.1 | Mtb FBA inh conf 65.8 | GDH-TPI counter-2 47.2
COCCCNC(=S)NCCCNc1nc2cc(C)cc(C)c2cc1C#N	FBA Mtb inh 47 | Mtb FBA inh conf inactive | GDH-TPI counter-2 inactive
S=C(c1ccc(-c2ccc(Br)cc2)o1)N1CCCCC1	FBA Mtb inh 59.1 | Mtb FBA inh conf inactive | GDH-TPI counter-2 inactive
O=[N+]([O-])c1ccc(C=Nc2cccc3ccccc23)s1	FBA Mtb inh 50.2 | Mtb FBA inh conf inactive | GDH-TPI counter-2 inactive
COc1ccc2c(c1)OC(c1cccc(C(F)(F)F)c1)C(OC(=O)NC1CCCc3ccccc31)C2=O (centres undefined)	none (no result: Rv3671c protease, UGM FP inh, GDH-TPI counter-1, FadD28 binding, FBA Mtb inh)
O=C(c1cccn2c(=O)c3cc(Cl)ccc3nc12)N1CCOCC1	FBA Mtb inh 45 | Mtb FBA inh conf inactive | GDH-TPI counter-2 inactive
COc1ccccc1-c1c(C#N)c(N)nc2c1CCc1ccccc1-2	FBA Mtb inh 42.0 | Mtb FBA inh conf active | GDH-TPI counter-2 active
CCCCc1cc(=O)oc2cc(C)cc(OC(C)C(=O)NCc3ccccn3)c12 (centres undefined)	FBA Mtb inh 63.0 | Mtb FBA inh conf 153.1 | GDH-TPI counter-2 122.0
COc1ccc(-c2cc3nc4c(c(=O)n3[nH]2)CCC4)cc1	FBA Mtb inh 38.4 | Mtb FBA inh conf 150.8 | GDH-TPI counter-2 129.4
Cc1ccccc1NC(=O)c1cc2c(=O)n3cccc(C)c3nc2s1	none
COc1cc(C=C2NC(=O)N(Cc3ccccc3F)C2=O)cc(OC)c1O	none (no result: Rv3671c protease, UGM FP inh, GDH-TPI counter-1, FadD28 binding, FBA Mtb inh)
Cc1oc2c(CN3CCOCC3)c(O)ccc2c(=O)c1-c1ccccc1	FBA Mtb inh 98 | Mtb FBA inh conf active | GDH-TPI counter-2 active
CC(C)CC(CN=[N+]=[N-])N1CCN(Cc2ccccc2)CCC1=O (centres undefined)	none (no result: Rv3671c protease, UGM FP inh, GDH-TPI counter-1, FadD28 binding, FBA Mtb inh)
CCN(CC)CCCNc1nc(SC)nc2sc3c(c12)CCN(C)C3	none (no result: Mtb hypoxia rep, GDH-TPI counter-1, FadD28 binding, FBA Mtb inh)
N#Cc1ccc(Sc2nc3ccccc3[nH]2)cc1C#N	none
COc1ccc(C(=O)NCCCNc2nc3cc(C)cc(C)c3cc2C#N)cc1	FBA Mtb inh 37 (no result: Mtb hypoxia rep, Rv3671c protease, UGM FP inh) | Mtb FBA inh conf inactive | GDH-TPI counter-2 inactive
COC(=O)c1c(S(N)(=O)=O)c2ccccc2n1C	FBA Mtb inh 32.8 | Mtb FBA inh conf active | GDH-TPI counter-2 active
Cc1cccc(C2C3C(=O)N(Cc4ccccc4)C(=O)C3[C@]3(CC(C)C)C(=O)N(c4cccc(Cl)c4)C(=O)N23)c1 (some centres undefined)	none (no result: Rv3671c protease, UGM FP inh, GDH-TPI counter-1, FadD28 binding, FBA Mtb inh)
Cc1ccc(-c2nn(-c3ccccc3)cc2/C=C/C(=O)O)o1	FBA Mtb inh 39 | Mtb FBA inh conf inactive | GDH-TPI counter-2 inactive
CCN(CC)c1ccc(N=Cc2c(O)n(-c3ccccc3)c(=O)[nH]c2=O)cc1	none
Fc1ccc(CN2CCC3C=CCc4cccc(c43)C2)cc1 (centres undefined)	none (no result: Rv3671c protease, UGM FP inh, GDH-TPI counter-1, FadD28 binding, FBA Mtb inh)
CC(C)=CCOc1ccc2c(C)c(CC(=O)N3C[C@H]4C[C@@H](C3)c3cccc(=O)n3C4)c(=O)oc2c1C	FBA Mtb inh 107 (no result: Mtb hypoxia rep) | Mtb FBA inh conf 183 | GDH-TPI counter-2 129
Fc1ccc(-c2cnc(-c3cccs3)o2)cc1	FBA Mtb inh 61 | Mtb FBA inh conf 81 | GDH-TPI counter-2 71
COc1cc2c(cc1OC)-c1nnc(-c3ccco3)n1C1(CCCC1)C2	FBA Mtb inh 47.1 | Mtb FBA inh conf 108.1 | GDH-TPI counter-2 83.7
CC1CC(C)CN(C(=O)c2cc3ccccc3o2)C1 (centres undefined)	none
COc1ccc(C=NNC(=O)c2ccoc2C)cc1OC	none (no result: Rv3671c protease, UGM FP inh, GDH-TPI counter-1, FadD28 binding, FBA Mtb inh)
Cc1cccc2cc(C#N)c(NCCNC(=O)c3ccccc3)nc12	FBA Mtb inh 40 (no result: Mtb hypoxia rep, Rv3671c protease, UGM FP inh) | Mtb FBA inh conf active | GDH-TPI counter-2 active
ON=CCCn1c(=S)sc2ccccc21	none (no result: Rv3671c protease, UGM FP inh, GDH-TPI counter-1, FadD28 binding, FBA Mtb inh)
CCCc1nc2oc(C(=O)OCC)c(N)c2c2c1COC(C)(C)C2	FBA Mtb inh 58.6 | Mtb FBA inh conf 91.8 | GDH-TPI counter-2 88.6
COc1ccc2c(=O)c(-c3ccccc3C)c(C)oc2c1	none (no result: Mtb hypoxia rep)
O=C(NN=Cc1ccccc1O)C1CC(=O)N(c2ccc(Cl)cc2)C1 (centres undefined)	none (no result: Rv3671c protease, UGM FP inh, GDH-TPI counter-1, FadD28 binding, FBA Mtb inh)
O=C(CN1C(=O)C2C3C=CC(C3)C2C1=O)Nc1ccc2nccnc2c1 (centres undefined)	FBA Mtb inh 27 | Mtb FBA inh conf active | GDH-TPI counter-2 active
Cc1ccc(-c2cc3ccccc3nc2N)cc1	FBA Mtb inh 46.0 (no result: FadD28 binding) | Mtb FBA inh conf 88.4 | GDH-TPI counter-2 80.0
COc1cc2sc(-c3ccc(S(C)(=O)=O)cc3)c(C(=O)NCCCCO)c2cc1OC	GDH-TPI counter-1 31.0, FBA Mtb inh 45.9 | Mtb FBA inh conf 45.8 | GDH-TPI counter-2 30.5

Screening data: PubChem, several laboratories
